Records with an inconclusive call do not appear. The source made the active and inactive calls. Unless noted, calls follow the shape of the dose curve; as a rule, active = well fitted curve in the direction sought with a large enough effect; inconclusive = small, poorly fitted or top-dose-only effect, or another doubt; inactive = no such curve, though single readings can be large; an effect the other way counts as inactive or inconclusive.

Assay [1] addresses Estrogen receptor (Homo sapiens) (UniProt P03372). The assay is described as follows: qHTS assay for small molecule agonists of estrogen receptor alpha signaling (AID 588514; calls by dose curve; also: nearly all actives have a fitted effect of over 70% in size; also: potency is read from the fitted curve at half-maximal effect;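 as to activation: 0% = vehicle only and 100% = reference agonist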). The method, boiled down: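 EC50 and efficacy came from Hill fits of beta-lactamase reporter signal (CCF4 dye, 2 h at room temperature) scaled between DMSO and 20 nM 17-beta-estradiol. Agonist mode: HEK293 ER-alpha-UAS-bla cells in charcoal/dextran-stripped serum medium, 18 h compound exposure at 37 C.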
(In qHTS, concentration-response curves come from the screen itself.)

Assay [2] is described as follows: qHTS assay for small molecule antagonists of peroxisome proliferator-activated receptor delta signaling (AID 588535; active = well fitted inhibition curve with a large enough effect in the signal ratio, with a control signal flat, not every such curve was filed as active; the % refers to the signal ratio; also: potency is read from the fitted curve at half-maximal effect;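 as to max response: cells co-treated with a PPAR-delta agonist as stimulator during compound exposure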). The conditions noted are these: HEK293T PPARd-UAS-bla, beta-lactamase FRET ratio, 18 h; 460 nm channel. In a few lines:
(§1)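 Titrations were run on PPAR-delta-UAS-bla HEK293T cells in charcoal/dextran-stripped serum, incubated 18 h at 37 C. CCF4 fluorescence (460/530 nm) after 2 h RT; Hill equation yields IC50 and maximal response.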

Assay [3] concerns the target Peroxisome proliferator-activated receptor delta (Homo sapiens) (UniProt Q03181). The description is as above. The method, boiled down: as §1
Assay [4] addresses Peroxisome proliferator-activated receptor gamma (Homo sapiens) (UniProt P37231). Put plainly: qHTS assay for small molecule agonists of peroxisome proliferator-activated receptor gamma signaling (AID 588536; active = well fitted curve in the direction sought with a large enough effect in the signal ratio, with a control signal flat, not every such curve was filed as active; the % refers to the signal ratio;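 also: 0% = DMSO basal wells and 100% = rosiglitazone at 2 µM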). The method, boiled down: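 Cells were plated and held 6–6.5 h at 37 C, then compounds were added as a titration series. After a further 16 h, CCF4 dye was loaded for 2 h at room temperature and emission at 460/530 nm recorded.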

Assay [5] deals with Vitamin D3 receptor (Homo sapiens) (UniProt P11473). Put plainly: qHTS assay for small molecule antagonists of vitamin D receptor signaling (AID 588541; calls by dose curve; also: potency is read from the fitted curve at half-maximal effect). In a few lines:
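Antagonist-mode beta-lactamase reporter assay: HEK293T VDR-UAS-bla cells were exposed to titrated compound alongside 1-alpha,25-dihydroxyvitamin D3 at 3 nM final for 16 h. Values were normalized to the 50 nM agonist control and DMSO basal, with IC50 and efficacy from Hill equation fits.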

Assay [6] in a line: qHTS assay for small molecule agonists of retinoid X receptor alpha signaling (AID 588544; calls by dose curve;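 as to activation: 0% = DMSO basal wells and 100% = reference agonist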). The conditions noted are these: HEK293T RXRa-UAS-bla, beta-lactamase reporter, 18 h; 530 nm emission.
The target of assay [7] is Thyroid hormone receptor beta (Homo sapiens) (UniProt P10828). Put plainly: qHTS assay for small molecule agonists of thyroid hormone receptor beta signaling (AID 588545; calls by dose curve;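 also: 0% = DMSO only and 100% = 10 nM T3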). The method, boiled down: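 Stimulation of a TR-driven beta-lactamase reporter was quantified in GripTite HEK 293 cells. Compound series ran for 18 hrs; curves were normalized to T3 and DMSO controls and fitted to yield EC50.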

Assay [8] can be described thus: qHTS assay for small molecule antagonists of retinoid X receptor alpha signaling (AID 588546; active = well fitted inhibition curve with a large enough effect in the signal ratio, with a control signal flat, not every such curve was filed as active; the % refers to the signal ratio;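 also: cells stimulated with 9-cis-retinoic acid as agonist; % is scaled to controls: 0 for no effect and ±100 for the full control effect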). The conditions noted are these: HEK293T RXRa-UAS-bla, beta-lactamase ratio, antagonist mode; measured here: W530 green channel, cytotoxicity proxy. The method, boiled down: (§2)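 Beta-lactamase reporter inhibition, read as CCF4 fluorescence ratio (ex 405, em 460/530 nm) after 2 h at RT. HEK293T UAS-bla cells, 2500/well, were stimulated with 9-cis-RA at 500 or 100 nM final alongside test compound for 18 h at 37 C.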

The target of assay [9] is Thyroid hormone receptor beta (Homo sapiens) (UniProt P10828). The assay is described as follows: qHTS assay for small molecule antagonists of thyroid hormone receptor beta signaling (AID 588547; active = well fitted inhibition curve with a large enough effect in the signal ratio, with a control signal flat, not every such curve was filed as active; the % refers to the signal ratio;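 also: cells stimulated with 0.4 nM T3 agonist during compound exposure; series mostly up to about 77 µM; % is scaled to controls: 0 for no effect and ±100 for the full control effect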). The conditions noted are these: TR-UAS-bla HEK293, beta-lactamase ratio, antagonist mode, 18 h. In a few lines: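 Inhibition of T3-driven (0.4nM final) beta-lactamase reporter activity was measured over 0.59 nM to 92 uM compound after 18 h at 37 C. The cells were GripTite HEK293 TR-UAS-bla in charcoal/dextran-stripped serum, with CCF4 ratio read-out and IC50 from Hill fits.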

Assay [10] can be described thus: qHTS assay for environmental chemicals that activate the Aryl hydrocarbon Receptor (AhR) signaling pathway (AID 651777). Also: % of control where 0% means no effect; nearly all actives have a fitted effect of over 15% in size. The conditions noted are these: 1A2-DRE human hepatoma cells, luciferase, 24 h; activation: stronger effect = higher value. In a few lines:
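Stable CYP1A2 promoter/DRE-luciferase human hepatoma line treated 24 hr; One-Glo luminescence, 30 min RT.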

Assay [11] deals with Peroxisome proliferator-activated receptor alpha (Homo sapiens) (UniProt Q07869). Put plainly: qHTS assay for small molecule agonists of the peroxisome proliferator-activated receptor alpha (PPARalpha) signaling pathway (AID 651778). Also: % of control where 0% means no effect. The conditions noted are these: PathHunter PPARalpha complementation, chemiluminescence, 6 h; max response: stronger effect = higher value. In a few lines:
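Chemiluminescence from complemented enzyme reported PPARalpha activation in cells after 6 hr of compound treatment at 37 C. The detection reagent was incubated for 60 min at room temperature, and compounds were scored as agonists.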

Assay [12] can be described thus: qHTS assay for small molecule agonists of the antioxidant response element (ARE) signaling pathway measured by Nrf2-dependant transcriptional activity (AID 720636; active = well fitted curve in the direction sought with a large enough effect in the repeat runs; an effect the other way counts as inactive or inconclusive;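 also: HepG2 cells with an ARE-driven luciferase reporter; % of control where 0% means no effect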). In a few lines:
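Reporter gene assay, HepG2 ARE-luc: 16 hr compound, 37 C, 5% CO2; read-out luciferase luminescence.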

The nature of assay [13]: qHTS assay for small molecule agonists of the antioxidant response element (ARE) signaling pathway measured by Nrf2-dependant transcriptional activity - cell viability counter screen (AID 720653; active = well fitted curve in the direction sought with a large enough effect in the repeat runs; an effect the other way counts as inactive or inconclusive; also: potency is read from the fitted curve at half-maximal effect; as to max response: % is scaled to controls: 0 for no effect and ±100 for the full control effect). The conditions noted are these: ARE-bla HepG2 viability, CellTiter-Glo ATP luminescence, 16 h; max response: stronger effect = lower value. In a few lines:
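Cytotoxicity counter screen: intracellular ATP quantified by CellTiter-Glo luminescence in the same ARE-bla HepG2 plates, after 16 h compound exposure and a 2 h beta-lactamase substrate step.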

A short description of assay [14]: qHTS assay for cell viability of HEK293 cells (AID 743288). Also: % is scaled to controls: 0 for no effect and ±100 for the full control effect; nearly all actives have a fitted effect of over 50% in size. The conditions noted are these: ATP luminescence (CellTiter-Glo), 18 h; max response: stronger effect = lower value. The method, boiled down:
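After 18 h compound exposure at 37 C, parental HEK293 cells (2,000/well) are lysed with CellTiter-Glo and luminescence is read following 30 min at room temperature.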

A short description of assay [15]: qHTS assay for cell viability of the p53RE-bla HCT-116 cell line (AID 743292). Also: nearly all actives have a fitted effect of over 55% in size. Also: potency is read from the fitted curve at half-maximal effect. In a few lines:
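Readout: CellTiter-Glo luminescence after 30 min RT. Treatment: compounds in DMSO, 16 h, 37 C. Cells: CellSensor p53RE-bla HCT-116, 4,000/well, preincubated 5 h.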

Assay [16] has as its target Nuclear receptor subfamily 1 group I member 2 (Rattus norvegicus) (UniProt Q9R1A7). Put plainly: qHTS assay for small molecule activators of the rat pregnane X receptor (rPXR) signaling pathway (AID 651751; call rule not given here; also: 0% is about no effect). The conditions noted are these: rPXR reporter cells, luciferase (One-Glo), 24 h.
A short description of assay [17]: qHTS assay for small molecule activators of the human pregnane X receptor (PXR) signaling pathway (AID 720659; call rule not given here; also: 0% is about no effect).
A short description of assay [18]: qHTS assay for small molecule activators of the p53 signaling pathway (AID 651743; active = well fitted activation curve with a large enough effect in the signal ratio, not every such curve was filed as active; the % refers to the signal ratio; also: series mostly up to about 92 µM; % of control where 0% means no effect). The conditions noted are these: HCT-116 p53RE-bla, beta-lactamase FRET ratio, 16 h; activation: stronger effect = higher value. In a few lines:
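After 16 hours compound treatment at 37 C, HCT-116 cells stably expressing p53RE-driven beta-lactamase were loaded with LiveBLAzer B/G FRET substrate for 2 hours at room temperature. Fluorescence intensity served as the p53 activation read-out.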

For assay [19], the target named is Retinoic acid receptor RXR-alpha (Homo sapiens) (UniProt P19793). Put plainly: qHTS assay for small molecule agonists of retinoid X receptor alpha signaling (AID 588544).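 As to activation: 0% = DMSO basal wells and 100% = reference agonist.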
Assay [20] shares this target. The assay is described as follows: qHTS assay for small molecule antagonists of retinoid X receptor alpha signaling (AID 588546).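 Also: cells stimulated with 9-cis-retinoic acid as agonist; % is scaled to controls: 0 for no effect and ±100 for the full control effect.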 The conditions noted are these: HEK293T RXRa-UAS-bla, beta-lactamase ratio, antagonist mode. The method, boiled down:
as §2

Vitamin D3 receptor (Homo sapiens), sequence (P11473 whole entry, looked up): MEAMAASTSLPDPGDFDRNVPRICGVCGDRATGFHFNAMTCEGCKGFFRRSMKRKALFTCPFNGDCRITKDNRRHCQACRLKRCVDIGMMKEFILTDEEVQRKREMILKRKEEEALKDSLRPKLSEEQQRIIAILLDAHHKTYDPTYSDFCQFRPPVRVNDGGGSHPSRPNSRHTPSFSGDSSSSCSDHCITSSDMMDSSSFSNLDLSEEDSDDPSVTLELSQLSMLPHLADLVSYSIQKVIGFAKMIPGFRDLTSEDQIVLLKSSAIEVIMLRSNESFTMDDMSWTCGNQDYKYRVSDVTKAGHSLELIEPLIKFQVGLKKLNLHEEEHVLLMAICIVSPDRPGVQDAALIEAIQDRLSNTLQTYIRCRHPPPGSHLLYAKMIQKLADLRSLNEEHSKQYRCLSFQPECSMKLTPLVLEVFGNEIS
Peroxisome proliferator-activated receptor gamma (Homo sapiens), sequence (P37231 whole entry, looked up): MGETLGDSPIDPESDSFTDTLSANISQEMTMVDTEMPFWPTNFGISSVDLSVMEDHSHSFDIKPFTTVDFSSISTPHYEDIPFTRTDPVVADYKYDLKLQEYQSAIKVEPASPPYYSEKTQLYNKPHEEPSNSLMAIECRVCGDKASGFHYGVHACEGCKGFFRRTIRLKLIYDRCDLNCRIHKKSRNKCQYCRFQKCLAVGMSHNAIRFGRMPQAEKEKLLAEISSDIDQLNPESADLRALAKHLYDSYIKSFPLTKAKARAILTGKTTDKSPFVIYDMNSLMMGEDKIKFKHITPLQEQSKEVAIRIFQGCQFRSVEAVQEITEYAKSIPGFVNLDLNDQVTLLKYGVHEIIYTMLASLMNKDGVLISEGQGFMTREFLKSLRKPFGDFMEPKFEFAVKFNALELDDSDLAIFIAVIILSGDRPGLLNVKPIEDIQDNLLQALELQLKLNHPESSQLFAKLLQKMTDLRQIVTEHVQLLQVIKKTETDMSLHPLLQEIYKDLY
Peroxisome proliferator-activated receptor delta (Homo sapiens), sequence (Q03181 whole entry, looked up): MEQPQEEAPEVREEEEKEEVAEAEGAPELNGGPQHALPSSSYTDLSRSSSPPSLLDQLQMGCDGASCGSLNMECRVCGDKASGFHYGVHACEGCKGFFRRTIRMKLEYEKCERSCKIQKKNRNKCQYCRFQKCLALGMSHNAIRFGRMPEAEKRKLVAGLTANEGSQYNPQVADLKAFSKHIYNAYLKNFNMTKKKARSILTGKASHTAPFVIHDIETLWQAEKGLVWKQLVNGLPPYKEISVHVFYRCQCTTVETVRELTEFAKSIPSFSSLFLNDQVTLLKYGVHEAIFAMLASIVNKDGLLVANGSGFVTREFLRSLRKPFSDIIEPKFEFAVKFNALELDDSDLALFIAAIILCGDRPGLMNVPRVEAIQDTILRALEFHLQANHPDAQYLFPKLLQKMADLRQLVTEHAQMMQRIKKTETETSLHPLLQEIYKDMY
Nuclear receptor subfamily 1 group I member 2 (Rattus norvegicus), sequence (Q9R1A7 whole entry, looked up): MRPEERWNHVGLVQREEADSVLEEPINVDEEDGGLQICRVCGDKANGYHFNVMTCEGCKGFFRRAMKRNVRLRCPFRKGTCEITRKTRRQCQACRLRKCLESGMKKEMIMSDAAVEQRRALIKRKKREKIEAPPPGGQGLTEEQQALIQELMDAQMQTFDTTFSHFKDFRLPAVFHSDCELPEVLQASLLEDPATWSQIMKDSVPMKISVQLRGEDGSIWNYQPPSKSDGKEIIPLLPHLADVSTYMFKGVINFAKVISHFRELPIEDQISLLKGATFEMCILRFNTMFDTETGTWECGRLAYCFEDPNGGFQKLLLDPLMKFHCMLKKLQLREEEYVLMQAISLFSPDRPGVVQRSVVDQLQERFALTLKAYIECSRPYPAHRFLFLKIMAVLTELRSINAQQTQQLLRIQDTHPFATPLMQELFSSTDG
Peroxisome proliferator-activated receptor alpha (Homo sapiens), sequence (Q07869 whole entry, looked up): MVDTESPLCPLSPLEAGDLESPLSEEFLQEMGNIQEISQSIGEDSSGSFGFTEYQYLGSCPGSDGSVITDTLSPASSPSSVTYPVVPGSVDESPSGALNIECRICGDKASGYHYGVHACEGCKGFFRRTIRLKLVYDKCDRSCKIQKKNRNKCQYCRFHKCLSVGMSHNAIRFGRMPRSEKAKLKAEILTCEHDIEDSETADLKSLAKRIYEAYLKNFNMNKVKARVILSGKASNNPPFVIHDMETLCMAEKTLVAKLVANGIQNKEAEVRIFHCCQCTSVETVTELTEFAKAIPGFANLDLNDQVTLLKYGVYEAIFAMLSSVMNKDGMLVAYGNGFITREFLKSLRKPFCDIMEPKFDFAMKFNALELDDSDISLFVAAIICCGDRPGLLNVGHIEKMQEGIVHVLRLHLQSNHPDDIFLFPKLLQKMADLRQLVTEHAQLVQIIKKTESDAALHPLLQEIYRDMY
Estrogen receptor (Homo sapiens), sequence (P03372 whole entry, looked up): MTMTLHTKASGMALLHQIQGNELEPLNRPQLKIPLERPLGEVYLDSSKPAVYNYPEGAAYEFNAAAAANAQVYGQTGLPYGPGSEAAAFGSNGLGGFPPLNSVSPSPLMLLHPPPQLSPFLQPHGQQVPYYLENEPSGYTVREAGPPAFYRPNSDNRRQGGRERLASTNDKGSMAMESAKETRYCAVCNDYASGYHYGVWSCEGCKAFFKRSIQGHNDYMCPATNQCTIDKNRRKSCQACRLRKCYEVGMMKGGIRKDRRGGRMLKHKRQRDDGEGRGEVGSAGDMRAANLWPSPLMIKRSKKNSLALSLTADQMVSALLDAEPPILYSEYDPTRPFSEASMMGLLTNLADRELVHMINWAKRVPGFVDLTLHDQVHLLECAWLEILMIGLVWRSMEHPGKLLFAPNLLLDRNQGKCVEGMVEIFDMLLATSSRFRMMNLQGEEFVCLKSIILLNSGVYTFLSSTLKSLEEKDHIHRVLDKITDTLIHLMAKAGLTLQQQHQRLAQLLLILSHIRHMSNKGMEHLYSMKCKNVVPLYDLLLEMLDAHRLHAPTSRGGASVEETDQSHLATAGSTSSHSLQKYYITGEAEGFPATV
Retinoic acid receptor RXR-alpha (Homo sapiens), sequence (P19793 whole entry, looked up): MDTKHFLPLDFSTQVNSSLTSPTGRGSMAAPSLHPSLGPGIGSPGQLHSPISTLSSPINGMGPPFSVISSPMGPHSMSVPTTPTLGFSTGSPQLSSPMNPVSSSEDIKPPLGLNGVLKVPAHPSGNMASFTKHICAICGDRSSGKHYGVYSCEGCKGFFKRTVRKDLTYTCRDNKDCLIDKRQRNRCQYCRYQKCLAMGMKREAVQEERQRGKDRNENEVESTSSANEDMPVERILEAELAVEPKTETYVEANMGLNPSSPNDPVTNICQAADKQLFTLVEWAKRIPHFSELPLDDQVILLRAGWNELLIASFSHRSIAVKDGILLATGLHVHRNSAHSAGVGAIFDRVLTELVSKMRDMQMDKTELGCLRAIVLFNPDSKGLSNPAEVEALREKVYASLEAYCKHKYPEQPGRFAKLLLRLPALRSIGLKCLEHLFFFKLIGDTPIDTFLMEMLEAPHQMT
Thyroid hormone receptor beta (Homo sapiens), sequence (P10828 whole entry, looked up): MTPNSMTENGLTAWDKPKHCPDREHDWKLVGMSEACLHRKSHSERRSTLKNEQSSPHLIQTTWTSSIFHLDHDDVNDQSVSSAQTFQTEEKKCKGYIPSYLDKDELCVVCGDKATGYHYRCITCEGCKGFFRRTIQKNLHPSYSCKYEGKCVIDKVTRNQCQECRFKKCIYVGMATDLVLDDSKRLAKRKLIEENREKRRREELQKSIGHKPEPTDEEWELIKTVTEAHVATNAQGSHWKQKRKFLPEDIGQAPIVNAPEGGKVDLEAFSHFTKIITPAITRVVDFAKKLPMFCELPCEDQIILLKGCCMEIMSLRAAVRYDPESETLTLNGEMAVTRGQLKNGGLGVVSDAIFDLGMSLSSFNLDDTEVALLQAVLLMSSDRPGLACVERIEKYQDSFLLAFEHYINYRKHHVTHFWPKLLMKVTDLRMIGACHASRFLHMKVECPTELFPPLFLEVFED

Turning to `C=Cc1ccc(P(c2ccccc2)c2ccccc2)cc1`, the Potency result in assay [1], in [3], in assay [5], in assay [7], in assay [12] and in [15] was “inactive” in each case. Further, the max response in [2] was 16.9%; in assay [6] it was -3.97%; in [8], -0.204%; in assay [11], -0.0796% (inactive); in assay [13], -10.4% (inactive); in assay [14] it was -7.87% (inactive). Besides, the max response in assay [16] was 0.774% (inactive). For the same compound, the result in assay [4] and in [17] was inactive. Moreover, in [9], the activity change % (negative = inhibition) is 9.12% (inactive). For the same compound, the activation in [10] was 0.447% (inactive).

As to `CCCCCCCCCCCCCCCCCC(N)=O`, the Potency entry in assay [1], in [3], in assay [7], in assay [12] and in [15] was “inactive” throughout. The max response was 51.4% in [2]; -0.969% (inactive) in assay [11]; 5.14% (inactive) in [13]; -6.14% (inactive) in assay [14]; 4.74% (inactive) in [16]. In addition, the activity change % (negative = inhibition) in [9] is -14.9% (inactive). Moreover, the activation in assay [18] was 0.913% (inactive); in assay [10] it was -1.31% (inactive). In addition, the call in [17] was inactive.

Consider `Nc1ccc(N)c2c1C(=O)c1c(N)ccc(N)c1C2=O`, for which the Potency result in [1], in assay [19], in [7] and in assay [15] was “inactive” in each case. Further, the result in [4] and in assay [17] was inactive. For the same compound, the max response in assay [6] was -9.83%; in [11] it was 7.09% (inactive); in assay [13] it was -2.4% (inactive); in assay [14] it was -28.2% (inactive); in assay [16], -7.59% (inactive). Moreover, in assay [9], the activity change % (negative = inhibition) is 20.4% (inactive). In addition, in [10], the activation was 12.2% (inactive).

Consider `O=C(O)CN(CCCN(CC(=O)O)CC(=O)O)CC(=O)O`, for which the Potency in assay [1] is 8.91 µM (active); in [3] it was 14.1 µM (active). The max response is -69.3% in assay [2]; -16.9% in assay [6]; 0.851% (inactive) in [11]; -7.74% (inactive) in assay [13]; -11% (inactive) in [14]; -5.79% (inactive) in [16]. Also, the Potency entry in assay [7], in assay [12] and in [15] was “inactive” in each case. Moreover, in [10], the activation is 0.0297% (inactive). The call in assay [17] was inactive.

Turning to `CO/N=C1\C[C@]2(C[C@@H]3C[C@@H](C/C=C(\C)C[C@@H](C)/C=C/C=C4\CO[C@@H]5[C@H](O)C(C)=C[C@@H](C(=O)O3)[C@]45O)O2)O[C@H](/C(C)=C/C(C)C)[C@H]1C`, the Potency was 17.8 µM (active) in assay [5], 44.7 µM (active) in assay [13] and 28.2 µM (active) in [15]. The activation in assay [10] is 0.384% (inactive). Moreover, the Potency entry in assay [12] is “inactive”.

For the compound `CCCCCCCCCCCCCCC(=O)OC`, the Potency result in [1], in assay [3], in assay [5], in assay [19], in assay [7] and in [15] was “inactive” each time. Moreover, the max response is -7.18% in assay [2]; 2.13% in assay [6]; -9.41% in assay [8]; 8.47% (inactive) in [20]; -0.882% (inactive) in [11]; -2.69% (inactive) in assay [13]. The max response in assay [14] was -7.2% (inactive); in assay [16], -2.84% (inactive). The call in [4] and in assay [17] was inactive. Further, the activation in assay [10] is -1.03% (inactive).

For `CN(C)Cc1cc(CN(C)C)c(O)c(CN(C)C)c1`, the Potency result in [1], in assay [19], in assay [12] and in assay [15] was “inactive” throughout. In addition, the outcome in [4] and in [17] was inactive. In addition, the max response in assay [6] is -13.7%; in assay [8] it was -16.5%; in [20] it was -13.1% (inactive); in [11], -1.39% (inactive); in [13] it was -15.7% (inactive); in [14] it was -7.71% (inactive). In addition, in assay [16], the max response is 1.59% (inactive). Besides, the figures for the activation in assay [18] and in assay [10] were -4% (inactive) and -0.0067% (inactive), respectively.

The values are drawn from PubChem BioAssay (NCATS).
